Data taken from PubChem BioAssay (NCI).
This is part of a sample that, as a whole, favours compounds with a hit. Of some 83,000 tested, about 20% had one in any assay.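 Plates (96-well) were seeded with cells, treated with compound at one concentration, and incubated for 48 hours before percent growth was determined.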 Values without a mark were called inactive. Active and inactive are the calls of the source. The calls were made as follows: active = growth percent below 10; inactive = the rest.

Test system: HL-60(TB) leukemia
Assay: NCI-60 one-dose screen, 48 h (100 = growth as untreated, 0 = no growth, -100 = all killed)
Settings: 10 µM unless noted

| SMILES | growth |
| --- | --- |
| OC(CBr)c1ccnc2ccccc12 (stereo not given) | 100% |
| COc1ccc(C2=C(c3ccccc3)c3ccc(OC(C)=O)cc3OC2(C)C)cc1 | -17.1% (active) |
| O=C(NCc1ccco1)C1CN(c2ccc(Cl)cc2)N(c2ccc(Cl)cc2)C1=O (stereo not given) | 5.03% (active) |
| O=C1Nc2ccccc2/C1=N/N=C/c1c[nH]c2ccccc12 | 86.2% |
| C=C(C)[C@@H]1CC[C@]2(C)[C@H](CC=C3[C@@H]4CC(C)(C)CC[C@]4(CO)CC[C@]32C)[C@@]1(C)CCCN | -68.9% (active) |
| C=C1C(=O)O[C@H]2[C@H]1CC/C(COC(=O)c1cc(OC)c(OC)c(OC)c1)=C\CC[C@@]1(C)O[C@@H]21 | -65.1% (active) |
| NS(=O)(=O)Oc1ccc2c(ccn2C(=O)C23CC4CC(CC(C4)C2)C3)c1 | 97.6% |
| COc1ccc(-c2nc(-c3ccccc3)c(-c3ccccc3)[nH]2)cc1OC1CCCC1 | 83.1% |
| O=[N+]([O-])c1ccc(SSc2ccc([N+](=O)[O-])cc2Cl)c(Cl)c1 | 92.5% |
| Cc1ccc(Cl)cc1NC(=O)c1sc2nc3c(cc2c1N)C(=O)CCC3 | 82.2% |
| O=Nc1c(-c2c(O)[nH]c3ncccc23)[nH]c2ccccc12 | 125% |
| CNCCNc1nc2ccccc2c2c(=O)c3cc(OC)ccc3sc12 | -52.9% (active) |
| CCOC(=O)c1c(C)[nH]c2ccc(O)cc12 | 95.7% |
| COc1ccc2c(c1)CC[C@@H]1[C@@H]2CC[C@]2(C)C3C(=CCC4C(=O)N(c5ccccc5)C(=O)C43)C[C@@H]12 (stereo not given in full) | 81.6% |
| COc1ccc(Cn2cnc3cc(C(=O)Nc4cccc5ccccc45)ccc32)c(OC)c1 | -33.3% [30 µM] (active) |
| O=C(Nc1ccncc1)C(=O)c1cn(S(=O)(=O)c2cc(Cl)cc(Cl)c2)c2ccccc12 | 58.9% |
| c1cc2nc(-c3cn[nH]c3)c3c(c2cc1-c1cn[nH]c1)C1CCC3C1 (stereo not given) | 84.3% |
| c1ccc2cc(C[n+]3ccn(CCCCCCCCCCCCn4cc[n+](Cc5ccc6ccccc6c5)c4)c3)ccc2c1 | -69.5% (active) |
| NC(=O)c1ncn([C@@H]2O[C@H](CO)[C@@H](O)[C@H]2O)n1 | 109% |
| Cc1cc2nc3[nH]c4ccccc4c3nc2cc1C | 55.2% |

| SMILES | growth |
| --- | --- |
| COc1ccc(-c2nc3sccn3c2-c2ccnc(NCCNS(=O)(=O)c3ccc(C(F)(F)F)cc3)n2)cc1 | 4.59% (active) |
| C[N+](C)(C)CCOC(OCC[N+](C)(C)C)(c1ccccc1)c1ccccc1 | 110% |
| CCOC(=O)CC1CSC(N/N=C(/C)c2cccc(C(F)(F)F)c2)=N1 (stereo not given) | 101% |
| CCCCCCCSc1ccc(C(=O)O)cc1 | 98.6% |
| COC(=O)c1c2c(c(C)[n+]([O-])c1C)C(=O)C=CC2=O | -7.95% (active) |
| N#Cc1nc(-c2ccc(F)cc2)oc1S(=O)(=O)N1CCOCC1 | 16% |
| OC(COc1ccccc1Cl)CN1CCN(c2ccc(Cl)cc2)CC1 (stereo not given) | 109% |
| NC(=O)c1cnc(Nc2cccc(N)c2)nc1NCCCNC(=O)C1CCC1 | 55.2% |
| C[Si](C)(C)Cc1ccccc1 | 125% |
| COc1ccc(-c2cc3c(oc2=O)-c2ccccc2OC3OC(C)=O)cc1 (stereo not given) | 85.8% |
| CCCCNc1nc(NN2C(=O)c3cccc4cccc(c34)C2=O)nc(-n2cnc3ccccc32)n1 | 94.2% |
| O=c1c2cc(Br)cc(Br)c2nc(-c2ccc(Cl)cc2)n1/N=C\c1ccccc1F | 82% |
| COc1ccc2c(c1)CC[C@@H]1[C@@H]2CC[C@]2(C)C3C(=CC(COC(C)=O)C4C(=O)N(c5ccc(Cl)cc5)C(=O)C43)C[C@@H]12 (stereo not given in full) | 88.4% |
| CCOC(=O)C(=Cc1c(-c2ccccc2)[nH]c2ccccc12)C(=O)OCC | -52% (active) |
| CC(=O)Nc1ccc(C(=O)/C=C/c2ccccc2)cc1 | 53.9% |
| Nc1c(C(=O)Nc2ccccc2)sc2nc3c(cc12)CN(CCc1ccccc1)CC3 | 102% |
| COC(=O)C1=C(C)NC(C)=C(C(=O)OCC(C)C)C1c1ccccc1[N+](=O)[O-] (stereo not given) | 28.9% |
| Oc1c(C(Nc2ccccn2)c2cccc(Oc3ccccc3)c2)ccc2cccnc12 (stereo not given) | -51.9% (active) |
| Cc1nc2sc(C(=O)Nc3cccc4c3OCCO4)c(N)c2cc1C(C)O (stereo not given) | 8.35% (active) |
| CN1C(=O)C2(SCC(C(=O)NCC(=O)OC(C)(C)C)N2C(=O)C2CCCCC2)c2ccccc21 (stereo not given) | 93.7% |
